Some test systems named below: SR leukemia; RPMI-8226 leukemia; OVCAR-8 ovarian; OVCAR-5 ovarian; OVCAR-4 ovarian; SK-OV-3 ovarian; IGROV1 ovarian; OVCAR-3 ovarian; HS 578T breast; NCI/ADR-RES ovarian; T-47D breast; BT-549 breast; MDA-MB-435 melanoma; SW-620 colon; MCF7 breast; HCT-116 colon; HCC-2998 colon; KM12 colon.
Test in all cases: NCI-60 one-dose screen, 48 h (100 = growth as untreated, 0 = no growth, -100 = all killed)
Common to all, as to settings: 10 µM unless noted

About 83,000 compounds went through this panel and 20% of them were active in at least one assay; those are over-represented in the sample as a whole.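 96-well plates, one dose, 48 hours. Percent growth reported; active if below 10.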 Values without a mark were called inactive. The source made the active and inactive calls.

For eight molecules, growth results are on record in PubChem BioAssay (NCI).

Regarding `CCOC(=O)c1c(C)oc2ncnc(Nc3ccc(NC(=O)Nc4ccc(CC)cc4)cc3)c12`, the growth in the test on SR leukemia was 81.6%; in the test with RPMI-8226 leukemia, 95.1%; in the test with OVCAR-8 ovarian, 112%; in the test on OVCAR-5 ovarian, 107%; with OVCAR-4 ovarian it was 105%; in the test on SK-OV-3 ovarian, 88.2%. Moreover, the growth with IGROV1 ovarian is 110%; in the test on OVCAR-3 ovarian it was 118%; in the test with HS 578T breast it was 97.7%; in the test on NCI/ADR-RES ovarian, 97.2%; in the test on T-47D breast, 78.3%; in the test on BT-549 breast it was 84.5%. Moreover, the growth in the test on MDA-MB-435 melanoma was 102%; with SW-620 colon it was 113%; in the test with MCF7 breast, 94.9%; in the test with HCT-116 colon, 78.8%; with HCC-2998 colon it was 114%; in the test on KM12 colon it was 103%.
Turning to `CCC(C)[C@H](NC(=O)Nc1cc(C(F)(F)F)cc(C(F)(F)F)c1)C(=O)N[C@@H](Cc1cn(C)cn1)C(=O)OC` (stereo partly drawn), the growth in the test on SR leukemia was -37.8% [100 µM] (active); in the test on RPMI-8226 leukemia it was -65.7% [100 µM] (active); in the test with OVCAR-8 ovarian, -78.3% [100 µM] (active); in the test with OVCAR-5 ovarian it was -93.7% [100 µM] (active); in the test with OVCAR-4 ovarian, -96.7% [100 µM] (active); in the test with SK-OV-3 ovarian it was -100% [100 µM] (active). Further, the growth was -81.5% [100 µM] (active) with IGROV1 ovarian; -97.6% [100 µM] (active) in the test with OVCAR-3 ovarian; -18.6% [100 µM] (active) in the test on HS 578T breast; -49.2% [100 µM] (active) in the test with NCI/ADR-RES ovarian; -63.1% [100 µM] (active) with T-47D breast; -94.5% [100 µM] (active) in the test with BT-549 breast. The growth with MDA-MB-435 melanoma was -91.6% [100 µM] (active); with SW-620 colon it was -58.3% [100 µM] (active); with MCF7 breast, -60.1% [100 µM] (active); with HCT-116 colon, -93.1% [100 µM] (active); in the test with HCC-2998 colon, -89.9% [100 µM] (active).
In the case of `CC(=O)CCS(=O)c1ccccc1` (stereo not drawn), the growth in the test on SR leukemia was 85.1%; with RPMI-8226 leukemia, 104%; with OVCAR-8 ovarian, 104%; in the test with OVCAR-5 ovarian, 108%; in the test with OVCAR-4 ovarian, 106%; in the test with SK-OV-3 ovarian, 110%. Also, the growth in the test with IGROV1 ovarian is 105%; in the test with OVCAR-3 ovarian it was 101%; in the test on HS 578T breast, 98.4%; with NCI/ADR-RES ovarian, 99.1%; in the test on T-47D breast it was 100%; in the test on BT-549 breast it was 119%. Further, the growth was 111% with MDA-MB-435 melanoma; 98% with SW-620 colon; 91.6% in the test on MCF7 breast; 102% with HCT-116 colon; 91.7% in the test on HCC-2998 colon; 97.9% in the test on KM12 colon.
`CC1(C)CC(=O)C2=C(C1)Oc1nc(N)c(C#N)c(N)c1C2c1ccc(F)cc1` (stereo not drawn): the growth with SR leukemia was 55.3%; in the test with RPMI-8226 leukemia, 163%; in the test on OVCAR-8 ovarian, 106%; with OVCAR-5 ovarian, 105%; in the test with OVCAR-4 ovarian it was 102%; with SK-OV-3 ovarian it was 115%. The growth in the test with IGROV1 ovarian was 500%; in the test on OVCAR-3 ovarian it was 121%; in the test with HS 578T breast, 103%; with NCI/ADR-RES ovarian it was 122%; in the test with T-47D breast, 116%; with BT-549 breast, 100%. In addition, the growth in the test with MDA-MB-435 melanoma is 112%; in the test with SW-620 colon, 101%; in the test on MCF7 breast, 109%; with HCT-116 colon it was 109%; in the test on HCC-2998 colon, 132%; in the test with KM12 colon it was 109%.
Consider `COc1cc2ncnc(Nc3ccc4c(cnn4C(=O)Nc4ccccc4)c3)c2cc1OC`, for which the growth was 1.84% (active) in the test on SR leukemia; 70.5% in the test on RPMI-8226 leukemia; 103% in the test on OVCAR-8 ovarian; 105% in the test with OVCAR-5 ovarian; 88.5% in the test on OVCAR-4 ovarian; 110% in the test with SK-OV-3 ovarian. Besides, the growth was 80.7% with IGROV1 ovarian; 95.7% in the test on OVCAR-3 ovarian; 102% in the test with HS 578T breast; 100% in the test on NCI/ADR-RES ovarian; 77.7% in the test with T-47D breast; 83.4% in the test with BT-549 breast. Also, the growth in the test on MDA-MB-435 melanoma was 94.7%; in the test with SW-620 colon, 103%; with MCF7 breast it was 60.4%; in the test with HCT-116 colon, 95.8%; in the test on HCC-2998 colon, 87.4%; with KM12 colon, 93.5%.
For the molecule `CCCCCCCCc1ccc(OCCOCC[N+](C)(C)CC)cc1` (tested in a mixture with another compound), the growth is 37.7% with SR leukemia; 8.79% (active) with RPMI-8226 leukemia; 48.4% in the test with OVCAR-8 ovarian; 76% in the test on OVCAR-5 ovarian; 20.7% in the test with OVCAR-4 ovarian; 78.5% in the test on SK-OV-3 ovarian. The growth is 33.8% with IGROV1 ovarian; 20.6% in the test with OVCAR-3 ovarian; 37.7% with HS 578T breast; 107% in the test on NCI/ADR-RES ovarian; 23.5% with T-47D breast; 45.3% with BT-549 breast. Further, the growth in the test on MDA-MB-435 melanoma is 15.3%; in the test with SW-620 colon it was 46.4%; in the test with MCF7 breast it was 20.3%; with HCT-116 colon, 54.2%; in the test with HCC-2998 colon it was 34.6%; in the test with KM12 colon, 18%.
For the molecule `COc1cc(-c2cc3cnccc3c3nc(N)c4ccncc4c23)cc(OC)c1OC`, the growth with SR leukemia is 17%; in the test on RPMI-8226 leukemia, 8.28% (active); in the test on OVCAR-8 ovarian, 41.4%; in the test with OVCAR-5 ovarian, 68.7%; with OVCAR-4 ovarian, 73.5%; in the test with SK-OV-3 ovarian, 57.5%. The growth in the test on IGROV1 ovarian is 15%; with OVCAR-3 ovarian, 48.8%; with HS 578T breast, 10.1%; in the test on NCI/ADR-RES ovarian, 30.7%; in the test with T-47D breast, 37.5%; in the test with BT-549 breast it was 42.2%. Moreover, the growth with MDA-MB-435 melanoma is 4.6% (active); in the test with SW-620 colon, 46.8%; in the test with MCF7 breast, 29.8%; in the test on HCT-116 colon, 35.1%; in the test on HCC-2998 colon, 70.1%; with KM12 colon it was 48.1%.
Take `Clc1ccc(I)c2ccccc12`: the growth with SR leukemia is 102%; in the test on RPMI-8226 leukemia, 104%; in the test on OVCAR-8 ovarian it was 102%; in the test on OVCAR-5 ovarian, 107%; in the test on OVCAR-4 ovarian, 107%; in the test on SK-OV-3 ovarian, 103%. For the same molecule, the growth is 107% in the test on IGROV1 ovarian; 108% in the test on OVCAR-3 ovarian; 98.9% with HS 578T breast; 109% in the test on NCI/ADR-RES ovarian; 96.8% with T-47D breast; 94.6% in the test on BT-549 breast. Further, the growth was 108% with MDA-MB-435 melanoma; 107% with SW-620 colon; 95.8% in the test on MCF7 breast; 97.4% in the test with HCT-116 colon; 107% in the test with HCC-2998 colon; 110% with KM12 colon.
